PubChem BioAssay (NCI)
The panel holds about 83,000 compounds, 20% with a hit somewhere; the sample as a whole holds those more often.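 A percent growth of 40 corresponds to 60% growth inhibition; 0 means no net growth; -100 means all cells died. Active threshold: below 10.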 Calls of active or inactive are those of the source.

Tests used:
Test in all cases: NCI-60 one-dose screen, 48 h (100 = growth as untreated, 0 = no growth, -100 = all killed)
Conditions in all cases: 10 µM unless noted
[1] = test system: HCT-15 colon
[2] = test system: HT29 colon
[3] = test system: SNB-75 CNS
[4] = test system: SNB-19 CNS
[5] = test system: PC-3 prostate
[6] = test system: SK-MEL-5 melanoma
[7] = test system: UACC-62 melanoma
[8] = test system: LOX IMVI melanoma
[9] = test system: SK-MEL-28 melanoma
[10] = test system: SK-MEL-2 melanoma
[11] = test system: EKVX NSCLC
[12] = test system: SN12C renal
[13] = test system: UO-31 renal
[14] = test system: TK-10 renal
[15] = test system: ACHN renal
[16] = test system: CAKI-1 renal
[17] = test system: A498 renal
[18] = test system: CCRF-CEM leukemia
[19] = test system: MOLT-4 leukemia

Measured: growth

COc1ccc2c(c1)c(-c1noc(C(=O)c3cn(C)c4ccc(Br)cc34)n1)cn2C
inactive: [1] 113% | [2] 92.5% | [3] 101% | [4] 102% | [5] 95.3% | [6] 100% | [7] 93% | [8] 96.8% | [9] 117% | [10] 93.9% | [11] 114% | [12] 100% | [13] 76.1% | [14] 103% | [15] 103% | [16] 94.2% | [17] 121% | [18] 99.8% | [19] 82.7%

CC(C)OC(=O)c1ccc2[nH]c(O)c(C(=Nc3ccc(N(C)C(=O)CN4CCN(C)CC4)cc3)c3ccccc3)c2c1
active: [1] -14.4% | [2] -48.1% | [3] -98.1% | [4] 1.52% | [5] 9.18% | [6] -95.4% | [7] -44.1% | [8] -96.7% | [9] -54.4% | [10] -73.6% | [11] -3.97% | [12] 8.95% | [13] -96.3% | [14] -90.5% | [15] 2.21% | [16] -93.4% | [17] -48.3% | [18] 6.41% | [19] -17.9%

CC1(C)CC[C@]2(c3nnc(-c4ccncc4)o3)CC[C@H]3C(=CC[C@H]4[C@@]3(C)CC[C@H]3C(C)(C)C(=O)CC[C@]43C)[C@@H]2C1
inactive: [1] 61.1% | [2] 50.9% | [3] 68.3% | [4] 74% | [5] 25.1% | [6] 62.4% | [7] 54.7% | [8] 57.4% | [9] 87.5% | [10] 97% | [11] 80.1% | [12] 75.2% | [13] 51% | [14] 97.5% | [15] 71.3% | [16] 58.1% | [17] 31.6% | [18] 52.5% | [19] 38.7%

O=C(CSc1nc2sc3c(c2c(=O)n1-c1ccccc1)CCCCC3)N/N=C/c1ccc(F)cc1
inactive: [1] 48.6% | [2] 26.2% | [4] 47.4% | [5] 45.8% | [6] 50.7% | [7] 83.5% | [8] 37.1% | [9] 48.9% | [10] 91.9% | [11] 80% | [12] 16.3% | [13] 88.2% | [14] 69.1% | [15] 26.8% | [17] 89.7% | [18] 46% | [19] 67.1%
active: [3] -65.4% | [16] -13.7%

C#CCOc1cccc(Nc2ncnc3c(NC(=O)C=C)cccc23)c1
inactive: [1] 21.3% | [3] 23% | [4] 28.1% | [5] 23.8% | [7] 17.4% | [9] 52.1% | [11] 55.7% | [13] 25.8% | [15] 23.8% | [16] 25.7% | [17] 32%
active: [2] 5.3% | [6] 8.31% | [8] 8% | [10] 8.09% | [12] 0.801% | [14] -6.1% | [18] 2.68% | [19] 4.11%

CCc1n(Cc2ccc3ccccc3c2)cc[n+]1Cc1ccc2ccccc2c1
inactive: [1] 70.1% | [13] 80.6% | [15] 72.3% | [16] 84.5% | [17] 21.8% | [18] 11.4% | [19] 10.6%
active: [2] -32.2% | [3] -5.96% | [4] 5.41% | [5] 2.65% | [6] -93.3% | [7] -43.1% | [8] 1.9% | [9] 2.03% | [10] -55.2% | [12] 6.37% | [14] -10.3%

C#COc1cccc(Nc2ncnc3ncc(NC(=O)CCl)cc23)c1
active: [1] -30.3% [6.25 µM] | [2] -65.2% [6.25 µM] | [8] -94.2% [6.25 µM] | [12] 3.98% [6.25 µM] | [13] -68.1% [6.25 µM] | [14] -24.2% [6.25 µM] | [15] 7.63% [6.25 µM]
inactive: [3] 49.5% [6.25 µM] | [4] 20% [6.25 µM] | [5] 20.6% [6.25 µM] | [6] 47.1% [6.25 µM] | [7] 27.2% [6.25 µM] | [9] 55.4% [6.25 µM] | [10] 24.5% [6.25 µM] | [11] 57.1% [6.25 µM] | [17] 61.8% [6.25 µM] | [18] 23.2% [6.25 µM] | [19] 50.4% [6.25 µM]

CN1CCN(C(=O)c2ccc(NC(=O)Nc3ccc(-c4nc(N5CCOCC5)c5cccn5n4)cc3)cc2)CC1
inactive: [1] 13.2% | [18] 16.9%
active: [2] 5.74% | [3] -37.7% | [4] 3.27% | [5] 5.5% | [6] -61.6% | [7] -41.3% | [8] -3.2% | [9] -18.4% | [10] -8.25% | [11] -22.8% | [12] 5.33% | [13] -14.6% | [14] -23.5% | [15] -6.03% | [17] -51.5% | [19] 0.147%

CC1=Nc2cnc(Nc3ccc(OCCN4CCCCC4)cc3)nc2Nc2ccccc21
inactive: [1] 27.8% | [2] 50.6% | [4] 87.8% | [5] 48.7% | [6] 69.2% | [7] 85.7% | [8] 47.6% | [9] 99.3% | [10] 50.2% | [12] 49.2% | [13] 11% | [14] 64.2% | [15] 27.1% | [16] 17.2% | [18] 70.2% | [19] 25.4%
active: [3] 9.67% | [17] -9.49%

O=c1oc2ccc([N+](=O)[O-])cc2cc1Br
inactive: [1] 100% | [2] 102% | [3] 86.6% | [4] 108% | [5] 96.8% | [6] 102% | [7] 101% | [8] 97.2% | [9] 107% | [10] 106% | [11] 102% | [12] 105% | [13] 88.5% | [14] 105% | [15] 117% | [16] 94.5% | [17] 99.7% | [18] 109% | [19] 98.5%

N#Cc1c(-c2ccc(Cl)cc2)nc(SCC(=O)NC2=NN=C(c3ccccc3)CS2)[nH]c1=O
inactive: [1] 72.4% | [2] 104% | [3] 80.5% | [4] 85.8% | [5] 78.6% | [6] 84.2% | [7] 75.1% | [8] 69.5% | [9] 76.3% | [10] 82.9% | [11] 86.2% | [12] 97.4% | [13] 71.2% | [14] 119% | [15] 88.9% | [16] 77% | [17] 97.6% | [18] 63.8% | [19] 90.4%

Cc1cnc(C(=O)NNc2nc3sc4c(c3c(=O)n2C)C(C)CCC4)cn1 (centres undefined)
active: [2] -2.88% | [3] 1.63% | [4] -14.8% | [5] 8.78% | [6] -53.8% | [7] -20.8% | [8] -17.5% | [9] 8.43% | [10] -6.07% | [11] 6.08% | [12] 9.01% | [13] -0.356% | [15] 9.47% | [16] 2.74% | [18] 2.41% | [19] 3.79%
inactive: [1] 15.9% | [14] 27.2% | [17] 21.1%

CNC(=O)c1c(NC(=O)c2ccc(C(F)(F)F)cc2)sc2c1CCC(=O)C2
inactive: [14] 34.2%
active: [1] -54.1% | [2] 5.12% | [3] -17.4% | [4] 2.58% | [5] -30.9% | [6] -71.6% | [7] -29.1% | [8] 1.51% | [9] 4.24% | [10] -12.1% | [11] 9.76% | [12] 5.31% | [13] -94.3% | [15] -20.3% | [16] -32.9% | [17] -12.5% | [18] -5.31% | [19] 2.28%

O=C(NNC(=O)c1ccc(-n2cc(-c3ccccc3)nn2)cc1)Nc1ccccc1
inactive: [1] 103% | [2] 118% | [3] 97.2% | [4] 90.1% | [5] 99.8% | [6] 100% | [7] 97.9% | [8] 97.1% | [9] 109% | [10] 110% | [11] 108% | [12] 97.7% | [13] 92.2% | [14] 109% | [15] 101% | [16] 91.8% | [17] 105% | [18] 102% | [19] 107%

COc1ccccc1Nc1nc2c(s1)C1=CC[C@H]3[C@@H]4CC[C@H]([C@H](C)CCCC(C)C)[C@@]4(C)CC[C@@H]3[C@@]1(C)CC2
inactive: [1] 103% | [2] 101% | [3] 97.6% | [4] 104% | [5] 92.7% | [6] 100% | [7] 96.7% | [9] 110% | [10] 115% | [11] 105% | [12] 99.6% | [13] 73.5% | [14] 117% | [15] 104% | [16] 90.5% | [17] 132% | [18] 109% | [19] 104%

Oc1c(Cl)cc(Cl)c2ccc(Cn3cc(-c4cc(C(F)(F)F)cc(C(F)(F)F)c4)nn3)nc12
inactive: [1] 12.5% | [2] 53.4% | [3] 62.3% | [4] 94% | [5] 74.8% | [6] 92.6% | [7] 64.8% | [9] 46% | [10] 89.9% | [11] 80.9% | [12] 65.4% | [13] 57% | [14] 96.7% | [15] 11.4% | [16] 13.8% | [17] 103%
active: [8] -10.3% | [18] 4.83% | [19] 2.95%
